In all, about 200,000 compounds went through this assay and about 4,500 (2.2%) were called active. About 12% were inconclusive and are not listed. The list comes from a sample in which actives are over-represented; it also holds similar structures and randomly drawn compounds. Unmarked numbers belong to inactive results. The call rests on the fitted dose curve; in most records, active means well fitted inhibition curve with a large enough effect; inconclusive means small, poorly fitted or top-dose-only effect, or effect the other way; inactive means flat fitted curve, though single readings scatter.
target: Cruzipain (Trypanosoma cruzi) (UniProt P25779); assay: qHTS Assay for Promiscuous and Specific Inhibitors of Cruzain (without detergent); conditions: purified cruzain, Z-FR-AMC fluorescence, no detergent; further: nearly all actives have a fitted effect of over 40% in size;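 on max response, negative = inhibition: plate controls were enzyme without inhibitor for no effect and buffer without enzyme for full effect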
Outline: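 Purified cruzain at 1.5 nM, pre-incubated 15 min with compound at room temperature in 100 mM sodium acetate pH 5.5, 5 mM DTT, 0.00005% Triton X-100. Reaction started with 2 uM Z-FR-AMC; AMC fluorescence increase over 60 s gives rate.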
Potency means the concentration at half of the fitted maximal effect.

Sequence of Cruzipain (Trypanosoma cruzi) (P25779 123-467 limits assumed): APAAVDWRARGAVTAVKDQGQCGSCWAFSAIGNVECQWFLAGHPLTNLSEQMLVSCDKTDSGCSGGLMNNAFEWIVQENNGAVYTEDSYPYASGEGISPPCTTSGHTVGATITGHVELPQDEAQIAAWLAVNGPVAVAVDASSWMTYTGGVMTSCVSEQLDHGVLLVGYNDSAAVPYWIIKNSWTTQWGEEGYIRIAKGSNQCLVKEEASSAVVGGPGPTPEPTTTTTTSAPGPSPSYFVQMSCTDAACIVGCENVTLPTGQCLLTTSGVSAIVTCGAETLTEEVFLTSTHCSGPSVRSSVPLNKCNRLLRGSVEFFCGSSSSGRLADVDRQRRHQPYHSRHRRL

Question: How did the max response, negative = inhibition turn out when `CCN(c1ccccc1)S(=O)(=O)c1ccc(C(=O)Nc2nccs2)cc1` was run?
Answer: 0.885%

Question: For `O=C(COc1ccc2c(C(F)(F)F)cc(=O)oc2c1)Nc1ccc2c(c1)OCCO2`, which Potency is on record?
Answer: 7.94 µM (active)

Question: Which max response, negative = inhibition does the source give for `COc1c(Cl)cc(C(=O)N(Cc2ccccc2F)C2CCS(=O)(=O)C2)cc1Cl` (centres undefined) here?
Answer: 6.06%

Question: Which max response, negative = inhibition does the source give for `Cc1cccc(C(=O)NCCCN2CCCC2=O)c1` here?
Answer: -2.37%

Question: `Cc1[nH]c2ccccc2c1/C=N/NC(=O)CNC(=O)c1ccc2c(c1)OCO2` was tested. Which max response, negative = inhibition did it give?
Answer: -1.52%

Question: For `Cc1ccc(OCc2nnc(NC(=O)OCC(C)C)s2)cc1`, which Potency is on record?
Answer: 20 µM (active)

Question: With `Cc1ccc(-n2c(SCC(=O)N/N=C/C=C/c3ccccc3[N+](=O)[O-])nc3ccccc3c2=O)cc1` as the molecule, how does the Potency read?
Answer: 25.1 µM (active)

Question: For `N#Cc1ccc(-c2cccs2)nc1SCc1ccc(Br)cc1`, which max response, negative = inhibition is on record?
Answer: -6.69%

Question: For `CC(C)(C)C1CCC(=NNC(=O)c2cc(-c3ccccc3)n[nH]2)CC1` (centres undefined), which Potency is on record?
Answer: 12.6 µM (active)

Question: Which max response, negative = inhibition does the source give for `CCOC(=O)c1ccc2c(c1)N(Cc1cccc(OC)c1)C(=O)c1ccccc1S2(=O)=O` here?
Answer: -13.7%

Question: How did the Potency turn out when `Nc1nc(N)c2[nH]c(CNc3ccc(C(=O)O)cc3)nc2n1` was run?
Answer: 3.98 µM (active)

Question: With `COCC(=O)Nc1nnc(COc2ccccc2)s1` as the molecule, how does the max response, negative = inhibition read?
Answer: 2.8%

Question: Which max response, negative = inhibition does the source give for `COc1ccc(/C=N/NC(=O)c2ccccc2)cc1OS(=O)(=O)c1ccccc1` here?
Answer: -2.21%

Question: With `COc1ccc(CCNc2nc3c(-c4cccc(F)c4)nnn3c3ccccc23)cc1OC` as the molecule, how does the max response, negative = inhibition read?
Answer: 16.6%

Question: `Cc1nc(SCC(=O)Nc2ccc(C(=O)O)cc2)n[nH]1` was tested. Which max response, negative = inhibition did it give?
Answer: 6.79%

Question: Which Potency does the source give for `O=S(=O)(O)c1ccc(O)c2ncccc12.O=S(=O)(O)c1ccc(O)c2ncccc12.[Zn]` here?
Answer: 3.16 µM (active)

Question: How did the max response, negative = inhibition turn out when `O=C(O)COc1c(Cl)cc(Cl)c2cccnc12` was run?
Answer: -2.23%

Question: Which max response, negative = inhibition does the source give for `COc1ccc(CC(=O)Nc2nnc3n2CCS3)cc1OC` here?
Answer: 3.34%

Question: `CCSc1nnc(NC(=O)c2cc(=O)c3cc(C)c(C)cc3o2)s1` was tested. Which max response, negative = inhibition did it give?
Answer: -5.87%

Question: `Cc1ccc(NC(=O)Cc2ccc(NC(=O)N3CCCCc4ccccc43)cc2)cc1` was tested. Which max response, negative = inhibition did it give?
Answer: 16.9%

Question: For `COc1ccc(C(F)(F)F)cc1NC(=O)c1sc2nc(-c3cccs3)ccc2c1N`, which max response, negative = inhibition is on record?
Answer: -12.3%

Question: For `Cc1ccc(C2=NN(C(=O)CSc3nc(N)cc(N)n3)C(c3ccco3)C2)cc1` (centres undefined), which max response, negative = inhibition is on record?
Answer: 4.32%

Question: Which max response, negative = inhibition does the source give for `CC(C)NS(=O)(=O)c1ccc(OCC(=O)Nc2ccc3c(c2)OCCO3)cc1` here?
Answer: 5.06%

Question: For `CC(=O)c1ccc(NC(=O)C2CCN(S(=O)(=O)c3c(C)noc3/C=C/c3ccc(C)cc3)CC2)cc1`, which max response, negative = inhibition is on record?
Answer: 9.83%

Question: With `CC1=C(C(=O)N2CCN(c3cccc(C(F)(F)F)c3)CC2)C2(CCCCC2)OC1=O` as the molecule, how does the max response, negative = inhibition read?
Answer: -13.5%

Question: How did the max response, negative = inhibition turn out when `CCOCc1nnc(NC(=O)CSc2ccc(C)cc2)s1` was run?
Answer: 1.04%

Question: Which max response, negative = inhibition does the source give for `COc1ccc(C(=O)N2CCC(c3nc4ccccc4o3)CC2)cc1` here?
Answer: 14.3%

Question: For `Cc1cccc(NC(=O)C2CCN(S(=O)(=O)c3c(C)noc3/C=C/c3ccco3)CC2)c1`, which max response, negative = inhibition is on record?
Answer: 2.41%

Question: `Cc1[nH]c2ccccc2c1/C=N\NC(=O)Cn1nnc(-c2ccccc2)n1` was tested. Which Potency did it give?
Answer: 7.94 µM (active)

Question: For `CCc1ccc(-n2nnc(-c3nc(-c4ccccc4)no3)c2C)cc1`, which max response, negative = inhibition is on record?
Answer: 11.5%

Question: Which max response, negative = inhibition does the source give for `CCCN1CCN(CCCNC(=O)c2cnn(-c3ccc(C)cc3)c2-n2cccc2)CC1` here?
Answer: 7.09%

Question: With `Cc1ccc(-c2csc(-c3c[nH]c4ccccc34)n2)cc1` as the molecule, how does the max response, negative = inhibition read?
Answer: 1.08%

Question: Which max response, negative = inhibition does the source give for `Cc1noc(/C=C/N(C)C)c1S(=O)(=O)N1CCCC(C(=O)NCc2ccco2)C1` (centres undefined) here?
Answer: 14.2%

Question: Which max response, negative = inhibition does the source give for `O=C(Cn1nnc(-c2ccccc2)n1)NCc1ccccc1` here?
Answer: 3.66%

Question: How did the max response, negative = inhibition turn out when `CCC(CC)C(=O)N1CC(=O)Nc2ccc(Br)cc2C1c1ccccc1` (centres undefined) was run?
Answer: -0.646%

Question: For `CC(=O)N1c2ccccc2CC1C(=O)N1CCN(c2ccc(F)cc2)CC1` (centres undefined), which max response, negative = inhibition is on record?
Answer: 13.9%

Question: Which max response, negative = inhibition does the source give for `CC(NC(=O)C(=O)NN=C1CCC(C(C)(C)C)CC1)c1ccccc1` (centres undefined) here?
Answer: 14.7%

Question: How did the Potency turn out when `O=C1C2N=NN(CC(=O)N3N=C(c4cccc5ccccc45)CC3c3ccccc3)C2C(=O)N1c1ccccc1` (centres undefined) was run?
Answer: 5.01 µM (active)

Question: With `C/C(=N\NC(=O)c1nc(C)cc(C)n1)c1ccccc1` as the molecule, how does the max response, negative = inhibition read?
Answer: 4.34%

Question: With `CCSc1nnc(NC(=O)c2ccc(C)cc2)s1` as the molecule, how does the Potency read?
Answer: 0.631 µM (active)

Question: How did the max response, negative = inhibition turn out when `CCSc1nnc(NC(=O)Cc2ccccc2OC)s1` was run?
Answer: 0.739%

Question: `COc1cc(/C=N/NC(=O)c2ccccc2)ccc1OS(=O)(=O)c1ccccc1` was tested. Which max response, negative = inhibition did it give?
Answer: -10.2%

Question: Which max response, negative = inhibition does the source give for `O=C(Nn1c(-c2ccccc2)nc2ccccc2c1=O)c1ccc([N+](=O)[O-])cc1` here?
Answer: 8.42%

Question: Which max response, negative = inhibition does the source give for `O=c1[nH]c2cc(Br)ccc2n2cccc12` here?
Answer: 11.1%

From PubChem BioAssay AID1476 (National Center for Advancing Translational Sciences (NCATS), 2009)
